Reference: PubChem BioAssay AID1159580 (chemical genetic matrix, 2015)
“And” between values parts separate entries of the source, which are not always exact repeats. Identical values can stand only once. Hit rate of the full screen: of about 5,500 compounds, about 2,000 (36%) were called active. Not shown: some 18% with an inconclusive outcome. Cut-off read from the data, not from the text of the source: active = normalized growth mostly below about 0.91 (no sharp cut-off); inconclusive = no clear call, values can overlap the other calls; inactive = mostly above about 0.92. The list shows a part of the results.

Test: chemical genetic growth profiling, strain panel (AID 1159580);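 note: tested at 20 µM; growth read once vehicle control cultures reached saturation at 30 °C; 1 = growth at the plate median or of vehicle wells; lower values mean less growth of the strain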
Conditions: S. cerevisiae deletion strains, growth OD

Measured: normalized growth

CCN(CC)CCNc1ccc(CO)c2sc3ccccc3c(=O)c12
inactive: locus YAL013W, strain DEP1, active compounds read low 1.01 | locus YAL021C, strain ccr4, active compounds read low 0.994 | locus YAL026C, strain drs2, active compounds read low 0.999 | locus YAL030W, strain snc1, active compounds read low 1.01 | locus YBL061C, strain skt5, active compounds read low 1 | locus YBR009C, strain hhf1, active compounds read low 1.01 | locus YBR021W, strain FUR4, active compounds read low 0.955 | locus YBR023C, strain chs3, active compounds read low 1 | locus YBR171W, strain sec66, active compounds read low 1.02 | locus YBR229C, strain ROT2, active compounds read low 1 | locus YBR231C, strain swc5, active compounds read low 1 | locus YBR279W, strain paf1, active compounds read low 1 | locus YCL011C, strain gbp2, active compounds read low 1 | locus YCL016C, strain dcc1, active compounds read low 1 | locus YCL029C, strain bik1, active compounds read low 1.01 | locus YCL069W, strain vba3, active compounds read low 1.01 | locus YCR088W, strain abp1, active compounds read low 1.01 | locus YDL005C, strain med2, active compounds read low 1.01 | locus YDL035C, strain GPR1, active compounds read low 0.992 | locus YDL040C, strain nat1, active compounds read low 0.993 | locus YDL074C, strain BRE1, active compounds read low 0.948 | locus YDL101C, strain DUN1, active compounds read low 0.979 | locus YDL134C, strain PPH21, active compounds read low 0.996 | locus YDL185W, strain tfp1, active compounds read low 1 | locus YDL192W, strain arf1, active compounds read low 1.01 | locus YDR001C, strain nth1, active compounds read low 1.01 | locus YDR069C, strain doa4, active compounds read low 1.01 | locus YDR101C, strain arx1, active compounds read low 1 | locus YDR137W, strain rgp1, active compounds read low 0.894 | locus YDR150W, strain NUM1, active compounds read low 1 | locus YDR159W, strain sac3, active compounds read low 1 | locus YDR162C, strain NBP2, active compounds read low 0.969 | locus YDR195W, strain ref2 1.07 | locus YDR297W, strain sur2, active compounds read low 1.01 | locus YDR318W, strain mcm21, active compounds read low 1 | locus YDR334W, strain swr1, active compounds read low 1 | locus YDR335W, strain msn5, active compounds read low 1.02 | locus YDR388W, active compounds read low 1.01 | locus YDR392W, strain spt3, active compounds read low 0.999 | locus YDR502C, strain sam2, active compounds read low 0.961 | locus YEL003W, strain gim4, active compounds read low 1.01 | locus YEL037C, strain rad23, active compounds read low 1.01 | locus YEL061C, strain CIN8 (second series), active compounds read low 0.999 | locus YEL061C, strain CIN8, active compounds read low 0.999 | locus YER015W, strain faa2, active compounds read low 1 | locus YER016W, strain bim1, active compounds read low 0.99 | locus YER110C, active compounds read low 1.02 | locus YER111C, strain swi4, active compounds read low 1 | locus YER155C, strain BEM2 (second series), active compounds read low 0.972 | locus YER155C, strain BEM2, active compounds read low 1.03 | locus YER167W, strain BCK2, active compounds read low 1 | locus YFR010W, strain ubp6, active compounds read low 0.999 | locus YGL078C, strain dbp3, active compounds read low 1.01 | locus YGL086W, strain mad1, active compounds read low 1 | locus YGL167C, strain pmr1, active compounds read low 1.01 | locus YGL173C, strain kem1, active compounds read low 1.01 | locus YGL227W, strain vid30, active compounds read low 0.989 | locus YGL240W, strain doc1, active compounds read low 1.01 | locus YGL248W, strain PDE1, active compounds read low 1 | locus YGL253W, strain hxk2, active compounds read low 1.01 | locus YGR078C, strain PAC10, active compounds read low 0.975 | locus YGR135W, strain pre9, active compounds read low 0.971 | locus YGR229C, strain SMI1, active compounds read low 0.998 | locus YGR252W, strain gcn5, active compounds read low 0.918 | locus YHR013C, strain ard1, active compounds read low 1.01 | locus YHR027C, strain rpn1, active compounds read low 1.01 | locus YHR030C, strain SLT2, active compounds read low 1.01 | locus YHR079C, strain IRE1 (second series), active compounds read low 1.01 | locus YHR079C, strain IRE1, active compounds read low 1.01 | locus YHR094C, strain hxt1, active compounds read low 1.02 | locus YHR129C, strain ARP1, active compounds read low 0.995 | locus YHR142W, strain chs7, active compounds read low 1.01 | locus YHR200W, strain rpn10, active compounds read low 1.02 | locus YIL066C, strain RNR3, active compounds read low 0.968 | locus YIL073C, strain SPO22, active compounds read low 1.18 | locus YIL125W, strain kgd1, active compounds read low 1.01 | locus YIR030C, strain dcg1, active compounds read low 1.02 | locus YJL092W, strain hpr5, active compounds read low 1 | locus YJL095W, strain BCK1 (second series), active compounds read low 1.01 | locus YJL095W, strain BCK1, active compounds read low 0.952 and 1.02 | locus YJL115W, strain asf1, active compounds read low 1.03 | locus YJL129C, strain trk1, active compounds read low 1 | locus YJL134W, strain LCB3, active compounds read low 1 | locus YJL154C, strain vps35, active compounds read low 1.01 | locus YJL164C, strain tpk1, active compounds read low 1.01 | locus YJL166W, strain qcr8, active compounds read low 1.02 | locus YJL168C, strain set2, active compounds read low 1.02 | locus YJL187C, strain SWE1 (second series), active compounds read low 0.986 | locus YJL187C, strain SWE1, active compounds read low 1 | locus YJR043C, strain POL32, active compounds read low 1 | locus YJR066W, strain TOR1, active compounds read low 0.949
